# Measurements reported in PubChem BioAssay AID449762 (Southern Research Specialized Biocontainment Screening …, 2010).
# About 1,900 (0.58%) of roughly 330,000 compounds were called active. Inconclusive results (about 4%) are left out. Not all results are given here. Entries with a potency or affinity are not part of this list. Unmarked numbers belong to inactive results. Cut-off read from the data, not from the text of the source: inconclusive = inhibition above about 70% without an active follow-up result; inactive = below that.
# Test: M. tuberculosis growth inhibition, HTS (AID 449762);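 note: bacterial growth assessed after seven days of incubation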
# Details: M. tuberculosis H37Rv growth inhibition, 7H9 media; at 25 µM; hits give high values
row,Structure (SMILES),inhibition [%]
1,O=C1C=C(c2cccc3c2sc2ccccc23)C[C@@H](c2ccc(Cl)cc2)C1,-0.695
2,CSc1ccc(/C=C/C(=O)Nc2ccccc2)cc1,10.6
3,CCCC(=O)Nc1ccc(C(N)=O)cc1,-1.73
4,CSc1nsc(SCC(=O)NC2CCCCC2)n1,66.1
5,Cc1nnc(SCC(=O)N2CCCCC2)s1,-0.73
6,COc1cc(OC)c(C(=O)OCC(=O)Nc2c(C)n(C)n(-c3ccccc3)c2=O)cc1OC,1.54
7,O=C1NC[C@H](c2ccccc2)N(CC2CCCCC2)C1=O,-2.23
8,C/C(=N\Nc1ccc([N+](=O)[O-])cc1)c1ccc(N)cc1,-12.2
9,C/C(=N\Nc1ccccc1)c1cccc(N)c1,-1.02
10,Cn1cnc(S(=O)(=O)N2CCN(c3ccc(Cl)cc3)CC2)c1,1.05
11,CC(C)COC(=O)Nc1ccccc1C(=O)N1CCOCC1,-0.44
12,Cc1ccc(N(Cc2cc3ccccc3[nH]c2=O)S(C)(=O)=O)cc1,-5.78
13,O=c1[nH][nH]c(-c2ccccc2O)c1C(C[N+](=O)[O-])c1ccccc1 (stereo unspecified),25.6
14,Cc1[nH]c2ccccc2c1C(C[N+](=O)[O-])c1cccc(O)c1 (stereo unspecified),0.72
15,O=C(N/N=C/c1ccco1)c1cc(-c2cccc(Br)c2)nc2ccccc12,5.09
16,CCNC(=S)/N=C(\N)Nc1nc(C)c2cc(C)ccc2n1,26.4
17,CCOc1ccc2nc(N/C(N)=N/C(=S)Nc3ccc(C)c(C)c3)nc(C)c2c1,39.5
18,CCOc1ccc2nc(N/C(N)=N/C(=S)Nc3ccc(OC)cc3)nc(C)c2c1,1.27
19,Cc1cccc(NC(=S)/N=C(\N)Nc2nc(C)c3cc(C)ccc3n2)c1,8.71
20,COc1ccc(N2CCN(C(=O)c3cc4cc(Cl)ccc4[nH]3)CC2)cc1,-7.94
21,COc1ccc(Cl)cc1NC(=O)CN1CCCCCC1,-5.19
22,Cc1ccc(S(=O)(=O)CC(=O)N2CCN(c3ccc(F)cc3)CC2)cc1,-10.4
23,O=c1c2ccccc2c(=O)n2n1Cc1ccccc1C2,0
24,CCC1CSC(Nc2ccc(C(=O)/C=C/c3ccc(Oc4ccccc4)cc3)cc2)=N1 (stereo unspecified),4.72
25,Cc1cccc(/C=C/C(=O)c2ccc(N3CCOCC3)cc2)c1,-1.54
26,Cc1ccc(N(CC(O)CN2C(=O)NC(C)(C)C2=O)S(=O)(=O)c2ccc([N+](=O)[O-])cc2)cc1 (stereo unspecified),0.97
